# Integrin act MD: qHTS for Activators of Integrin-Mediated Alleviation for Muscular Dystrophy; Potency, µM (doses to about 38.3 µM), for inactives: at the top dose activation, hits mostly activators; 350,000 tested, 0.064% active; AID 624291, 2012; alpha7betagal myoblasts, beta-gal FDG fluorescence, 48 h;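 further: potency means the concentration at half of the fitted maximal effect; 100% = response of the positive control SU9516; nearly all actives have a fitted effect of over 60% in size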
#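 alpha7betagal+/- myoblasts (passage 13, 250/well) treated 48 h at 37C with compounds at 1:260 dilution of DMSO stock. Lysed, then beta-galactosidase activity read as FDG fluorescence (ex 480/em 540) after 30 min, with pre-read for autofluorescence.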
# S-ASM inh: Inhibitors of Secretory Acid Sphingomyelinase (S-ASM): qHTS; placental ASM, HMU-PC fluorogenic substrate, 60 min; Potency, µM (titrated, usually from 57.5 µM), inactives show top-dose activity change, negative = inhibition, most hits filed as inhibitors; 340,000 tested, 0.006% active; AID 504937, 2011; further: potency means the concentration at half of the fitted maximal effect
#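 Human placenta-derived ASM enzyme was preincubated with compound for 10 minutes at room temperature, then given fluorogenic substrate HMU-PC0 (9 uM final) for 60 minutes at 37 °C; a pH 10 stop preceded fluorescence reading at Ex 386/Em 447 nm.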
# gsp antagonist: qHTS for Antagonists of gsp, the Etiologic Mutation Responsible for Fibrous Dysplasia/McCune-Albright Syndrome: qHTS. 340,000 tested, 0.4% active. gsp-mutant cells, cAMP HTRF, 30 min. Potency, µM (top dose mostly 76.9 µM), inactives show at the highest dose activity change, negative = inhibition, actives largely listed as inhibitors; calls by dose curve; cell line not stated here;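 further: intracellular cAMP measured with PDE inhibitor Ro 20-1724 present during compound exposure; potency means the concentration at half of the fitted maximal effect; on the % scale 0 is the no-effect control and ±100 the full control effect; nearly all actives have a fitted effect of over 65% in size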
#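 Cells, 2000/well, grown 16–24 h in DMEM 10% FBS with 0.5 mg/ml G418, then compounds plus […] (300 uM addition stock), 30 min at 37C. cAMP read by HTRF (cAMP-d2 and anti-cAMP antibody-K in lysis buffer) after 30 min RT.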
# gsp agonist: qHTS for Agonist of gsp, the Etiologic Mutation Responsible for Fibrous Dysplasia/McCune-Albright Syndrome: qHTS; Potency, µM (titrated, usually from 76.9 µM), without a hit: at the top dose activation (cAMP increase), most hits filed as activators; 340,000 tested, 0.13% active; gsp mutant cells, cAMP HTRF, 30 min; active means well fitted activation curve with a large enough effect; inconclusive means small, poorly fitted or top-dose-only effect, or another doubt; inactive means no such curve, though single readings can be large or run the other way; cell line not stated here;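 further: phosphodiesterase inhibitor Ro 20-1724 added with compounds to block cAMP breakdown; potency means the concentration at half of the fitted maximal effect; nearly all actives have a fitted effect of over 60% in size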
#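 Cells stably selected in G418 were plated at 2000/well, grown 16-24 hr, then given compounds in DMSO with the PDE inhibitor […] (300 uM solution added) for 30 min at 37C; cAMP was read by HTRF.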
# RXFP1 agonist: qHTS Assay for Agonists of the Relaxin Receptor RXFP1. Relaxin receptor 1 (Homo sapiens), Q9HBX9. 370,000 tested, 0.3% active. Potency, µM (highest dose often 57.5 µM), inactives show at the highest dose activation, usual class: activators. HEK293T-RXFP1 cAMP TR-FRET, 30 min; response scale: percent of porcine relaxin response, buffer zero; further: potency means the concentration at half of the fitted maximal effect; on the % scale 0 is the no-effect control and ±100 the full control effect; nearly all actives have a fitted effect of over 60% in size
# Target sequence (Q9HBX9 whole entry, looked up): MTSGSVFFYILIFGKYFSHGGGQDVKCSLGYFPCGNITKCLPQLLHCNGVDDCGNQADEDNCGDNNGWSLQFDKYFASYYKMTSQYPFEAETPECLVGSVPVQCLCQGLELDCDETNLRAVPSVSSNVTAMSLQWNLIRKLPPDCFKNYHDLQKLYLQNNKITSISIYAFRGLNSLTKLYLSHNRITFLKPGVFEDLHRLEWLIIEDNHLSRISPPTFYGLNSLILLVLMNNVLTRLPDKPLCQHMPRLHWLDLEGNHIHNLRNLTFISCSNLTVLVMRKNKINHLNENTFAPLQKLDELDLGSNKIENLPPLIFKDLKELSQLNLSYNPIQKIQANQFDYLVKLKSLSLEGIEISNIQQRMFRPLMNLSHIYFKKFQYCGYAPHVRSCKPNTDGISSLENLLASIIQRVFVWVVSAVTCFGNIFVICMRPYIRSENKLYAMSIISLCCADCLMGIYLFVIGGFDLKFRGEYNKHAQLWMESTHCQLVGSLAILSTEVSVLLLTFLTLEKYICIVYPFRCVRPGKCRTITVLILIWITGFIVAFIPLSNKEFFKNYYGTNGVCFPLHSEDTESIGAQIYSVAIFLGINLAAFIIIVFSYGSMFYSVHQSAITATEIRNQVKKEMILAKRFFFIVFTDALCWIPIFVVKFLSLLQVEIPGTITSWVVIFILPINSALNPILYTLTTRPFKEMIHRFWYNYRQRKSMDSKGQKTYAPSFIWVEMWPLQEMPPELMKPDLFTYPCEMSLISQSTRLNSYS
#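 Agonist response is measured as cAMP accumulation in an RXFP1-transfected HEK293T line under PDE4 inhibition. Values are scaled between buffer-only and 29 nM porcine relaxin, and EC50s come from standard Hill equation fits.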
# RXFP1 antag: qHTS Assay for Antagonists of the Relaxin Receptor RXFP1; activity change, negative = inhibition, % at 57.5 µM; Relaxin receptor 1 (Homo sapiens), Q9HBX9; 350,000 tested, 0.59% active; HEK293-RXFP1, relaxin-stimulated cAMP HTRF, 30 min; stronger effect = lower value;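 active means activity change of -60% or lower, but not beyond a set lower limit; inconclusive means change between -60% and -40%, or beyond the set limit; inactive means change above -40%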; further: on the % scale 0 is the no-effect control and ±100 the full control effect
# An asterisk follows results filed as active; ? = inconclusive; · = no result given; [ ] = dose if it differs, or a comment. Most compounds without a hit are left out; they make up all but 1.1% or so of the library. Unless noted, the call rests on the fitted dose curve; in most records, active means well fitted curve in the direction sought with a large enough effect; inconclusive means small, poorly fitted or top-dose-only effect, or another doubt; inactive means no such curve, though single readings can be large; an effect the other way counts as inactive or inconclusive.
SMILES,Integrin act MD,S-ASM inh,gsp antagonist,gsp agonist,RXFP1 agonist,RXFP1 antag
O=C(Cn1cnc([N+](=O)[O-])c1)Nc1ccc(Cl)cc1Cl,6%,·,·,?,·,5
CCCN(CCC)c1cc(C)nc2nc(-c3ccc(Cl)cc3)nn12,·,·,·,·,14%,·
O=C(O)Cc1ccc2c(c1)C(=O)c1ccccc1CO2,·,·,·,·,·,-22
O=C(c1ccc(N2CCCC2)c([N+](=O)[O-])c1)N1CCN(S(=O)(=O)c2ccc(Cl)cc2)CC1,14%,?,-5%,-5%[15.4 µM],0%,-64*
COc1cc2c(cc1NC(=O)CSc1nccn1C)oc1ccccc12,27%,-1%,28µM*,2%,1%,6
COC(=O)[C@H]1[C@H]2C[C@@H]3c4[nH]c5cc(OC)ccc5c4CCN3C[C@H]2C[C@@H](OC(=O)/C=C/c2ccc(O)c(OC)c2)[C@@H]1OC,·,·,·,·,·,-16
CCCC(=O)NC(c1ccc(Cl)cc1Cl)c1ccc2cccnc2c1O (centres undefined),-39%,-2%,-6%,-19%,2%,-62*
CC(NCC(O)COc1ccc2ccccc2c1)c1ccccc1 (centres undefined),-70%,-3%,17%,?,0%,-87*
Cc1nn(Cc2ccc(Cl)c(Cl)c2)c(C)c1NC(=O)c1cc(-c2ccco2)on1,-50%,-6%,32µM*,5%,1%,-25
CC(C)(C)c1ccc(C(=O)NCCOc2ccccc2)cc1,3%,-3%,5%,-2%,-2%,-23
O=C1Nc2ccccc2C1(c1ccc(O)cc1)c1ccc(O)cc1,·,·,·,·,·,-29
COc1ccc(C(C)NCCC(c2ccc(OC(C)C)cc2)c2ccccc2OC)cc1 (centres undefined),-68%,-13%,-3%,-2%,0%,-90*
COc1ccc(CC(=O)N/N=C(\C)c2cccnc2)cc1,-8%,1%,1%,1%,-3%,0
CCOc1ccc(OCCn2c(=S)[nH]c3ccccc32)cc1,16%,-19%,-3%,-62%,2%,-63*
Cc1ccc(-c2nc(SC(C)C(=O)N3CCOCC3)n[nH]2)cc1 (centres undefined),-40%,1%,0%,-2%,1%,-9
Cc1ccc(S(=O)(=O)N(C(=O)c2ccco2)c2cc3sc(=O)oc3c3ccccc23)cc1,-41%,-3%,10%,4%,4%,-79*
CCOC(=O)C1=C(N)Oc2ccc3ccccc3c2C1c1cccc(O)c1 (centres undefined),11%,-22%,-10%,0%,1%,-14
O=C(NCC(c1ccco1)N1CCCC1)c1cc(=O)[nH]c2ccccc12 (centres undefined),-23%,6%,15%,12%,·,-2
CCCOc1cccc(C(=O)Nc2ccc(-c3nc4ccccc4s3)c(Cl)c2)c1,·,·,·,·,14%,0
CCCCSc1nnc2n(-c3cccc(C)c3)c(=O)c3c4c(sc3n12)CCCC4,·,·,·,·,5%,-11
CCCCNC(=O)/C(C#N)=C/c1ccc(F)cc1F,-3%,7%,11µM*,-1%[15.4 µM],-1%,-15
COc1ccc(C(=O)Nc2nc3c(s2)CCCC3)cc1Cl,·,·,·,·,1%,-71*
COc1ccc(NC(=O)c2c(NCc3ccc(OC)c(OC)c3OC)sc3c2CCC3)c(OC)c1,·,·,·,·,1%,-21
COc1ccc(NC(=O)c2cc(-c3ccccc3)nc3c2cnn3C(C)C)cc1,?,-4%,28µM*,17%,2%,-16
O=C(Nc1nc(-c2ccccc2)cs1)c1ccc2c(=O)n3c(nc2c1)CCCCC3,0%,-22%,40µM*,-76%,0%,-21
SMILES,Integrin act MD,S-ASM inh,gsp antagonist,gsp agonist,RXFP1 agonist,RXFP1 antag
COc1ccc(N(CC(=O)N/N=C/c2ccc(OC)cc2OC)S(=O)(=O)c2ccccc2)cc1,11%,-4%,32µM*,-5%,0%,6
Nc1nc(-c2cccnc2)nc2sc3c(c12)CCCC3,3%,36%,6%,25%,4%,15
COC(=O)C(Cc1ccccc1)NC(=O)c1cc(=O)[nH]c2ccccc12 (centres undefined),13%,-6%,·,-14%[15.4 µM],0%,4
Cn1c(=O)c([N+](=O)[O-])c(NCCc2ccccc2)c2ccccc21,17%,-10%,-16%,-14%[15.4 µM],2%,-12
O=C(CN1C(=O)S/C(=C\c2cc(Cl)c(O)c(Cl)c2)C1=O)Nc1ccccc1,9%,-1%,40µM*,-32%,0%,-27
Cc1noc(C)c1CSCC(=O)Nc1cc(S(=O)(=O)N2CCOCC2)ccc1OCC(F)(F)F,-3%,2%,4%,?,8%,-3
Cc1cccc(N2CCN(C(=O)C3CCN(c4ncnc5c4nc4n5CCCCC4)CC3)CC2C)c1 (centres undefined),-3%,-1%,40µM*,26%,-1%,?
Cc1ccc(-c2nnc(Nc3ccc(O)cc3)c3ccccc23)cc1S(=O)(=O)NCC1CCCO1 (centres undefined),·,·,·,·,3%,-13
Cc1ccc2[nH]c3c(N4CCN(Cc5ccccc5)CC4)ncnc3c2c1,-55%,3%,16µM*,-14%,-3%,?
CC1CCCC(NCC(O)COC(c2ccc(F)cc2)c2ccc(F)cc2)C1C (centres undefined),-62%,1%,11%,-16%[15.4 µM],-1%,-69*
O=C(Nc1cccc(-c2nc3ccccc3s2)c1)C1=COCCO1,13%,-6%,-27%,-2%,-1%,-80*
N/C(=N\OC(=O)COc1ccccc1)c1cccnc1,?,2%,12%,-33%,-1%,8
COC(=O)c1cc(NC(=O)Nc2cccc(Cl)c2)ccc1Cl,-60%,-24%,25µM*,-4%,1%,5
CCOC(=O)COc1cc(-n2c(=S)[nH]c3cc(OC)c(OC)cc3c2=O)c(Cl)cc1Cl,6%,-25%,13µM*,-3%[15.4 µM],2%,-15
COC(=O)c1ccc(/C=C2\SC(=S)N(CCCC(=O)N3CCOCC3)C2=O)cc1,-31%,1%,1%,-10%,·,-16

# Compound activity: PubChem BioAssay, National Center for Advancing Translational Sciences (NCATS)
